Assay outcomes from PubChem BioAssay.
DAX1 inh-1 – inhibitors of human orphan nuclear receptor DAX1 (NR0B1); P51843; HEK293 Gal4-DAX1 luciferase reporter, luminescence; AID 504766; inhibition, % at 6.75 µM; 340,000 compounds, 0.99% hits;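 active means inhibition above the mean over all tested compounds plus 3 SD, cut at about 4.2% in these data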;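 further: 0% = DAX1-transfected cells with DMSO and 100% = empty-vector control cells with DMSO; inhibition shows as a rise in luminescence from relieved DAX1 repression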
Target sequence (P51843 207-470 limits assumed): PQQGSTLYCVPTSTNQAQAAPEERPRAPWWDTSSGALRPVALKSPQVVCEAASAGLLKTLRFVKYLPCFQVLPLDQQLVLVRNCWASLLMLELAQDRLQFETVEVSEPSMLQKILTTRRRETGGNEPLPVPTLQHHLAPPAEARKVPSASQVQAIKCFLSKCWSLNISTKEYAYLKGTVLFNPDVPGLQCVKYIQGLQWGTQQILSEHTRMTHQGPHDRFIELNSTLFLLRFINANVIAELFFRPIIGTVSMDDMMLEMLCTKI
ssDAF12 agonist – activators of S. stercoralis DAF-12 nuclear receptor | HEK293 ssDAF-12/GRIP1 lit1-tk-luc reporter, luminescence; % of 3 µM dafachronic acid response | activation, % at 6.8 µM | 370,000 compounds, 1% hits | AID 652126;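 active means activation above the mean over all tested compounds plus 3 SD, cut at about 0.9% in these data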;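 further: 0% = DMSO-only wells and 100% = 3 µM delta7-dafachronic acid wells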
AHR activator – human AHR activation. activation, % at 5 µM. P35869. AHR-responsive luciferase reporter cells, luminescence. AID 2796. 320,000 compounds, 2.5% hits; in the data active means activation above about 47%;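 further: 0% = vehicle wells and 100% = reference agonist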
hgDAF12 agonist – agonists of H. glycines DAF-12 nuclear receptor | HEK293 GAL4-hgDAF12 UAS-luciferase reporter, agonist luminescence; normalized to butyrate control | 370,000 compounds, 1.8% hits | AID 687014 | activation, % at 6.8 µM;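 active means activation above a cutoff set at the mean of all screened compounds plus 3 SD, cut at about 10% in these data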;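 further: 0% = DMSO wells and 100% = sodium butyrate wells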
DAX1 inh-2 – inhibitors of DAX1 repression of SF-1 activated StAR promoter; HEK293T StAR-luciferase reporter, SF-1/DAX-1 repression relief; inhibition, % at 6.8 µM; 370,000 compounds, 1.1% hits; AID 652010;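 active means inhibition above the mean over all tested compounds plus 3 SD, cut at about 3.6% in these data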;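 further: 0% = DAX-1 cells with DMSO and 100% = cells lacking DAX-1 with DMSO; higher inhibition means more luminescence from relief of DAX-1 repression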
hcDAF12 agonist – H. contortus DAF-12 activation, primary screen. activation, % at 6.8 µM. AID 652067. 370,000 compounds, 1.4% hits. HEK293 hcDAF-12 lit1-tk-luc reporter, luminescence; 0% DMSO, 100% Δ7-dafachronic acid;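 active means activation above the mean of all tested compounds plus 3 SD, cut at about 5.5% in these data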;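 further: 100% = response to 3 µM Δ7-dafachronic acid high control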
The depositor's hits bear a star; x = not tested or not shown. Most compounds without a hit are left out; they make up all but 5.7% or so of the library.

SMILES	DAX1 inh-1	ssDAF12 agonist	AHR activator	hgDAF12 agonist	DAX1 inh-2	hcDAF12 agonist
CCc1nnc(NC(=O)CCC(=O)N2CCN(C3c4ccccc4-c4ccccc43)CC2)s1	-1	-1	2	1	1	-2
CC1NC(=O)c2cc3ccccc3cc2-n2c1nc1cc(Cl)ccc1c2=O (centres undefined)	1	1.1*	x	2	-1	3
c1cnc2cc(-c3ccsc3)ncc2c1	2	-1	-8	3	0	0
Cc1noc(/C=C/c2ccccn2)c1[N+](=O)[O-]	-3	-2	1	3	-1	-1
Cc1cc(NCCCO)n2c(nc3ccccc32)c1C#N	1	-2	5	0	0	0
CC(C)C(NS(=O)(=O)c1ccc2c(c1)C(C)(C)C(=O)N2C)C(=O)NCc1ccccc1Cl (centres undefined)	0	-1	-1	1	-2	-2
Cc1cccc2c1nc(-c1ccccc1)n1nnnc21	1	-1	57*	2	0	0
Cc1cccc(OC(C)CCN2CCC(C(O)(c3ccccc3)c3ccccc3)CC2)c1 (centres undefined)	x	-1	x	-3	0	3
S=C(NN=Cc1ccc2c(c1)OCO2)NN=Cc1ccc2c(c1)OCO2	0	-1	x	-1	-1	2
CCn1c(-c2nn(C)c(C)c2Cl)n[nH]c1=S	1	-1	-5	-1	0	-2
CCOc1cc(C(=O)NC2=NCCS2)cc(OCC)c1OCC	2	-1	55*	2	1	1
COc1cccc(-c2nc(-c3ccccn3)no2)c1	x	-1	64*	-4	-1	2
Cn1cccc1/C=N/NC(=O)c1ccccn1	1	0	9	12*	3.7*	2
NC(=O)NC(=O)COC(=O)CCCSc1nc2ccccc2s1	4	-1	-4	-9	0	-1
COc1cccc(C(=O)N/N=C(\C)c2ccc(NC(=O)Cc3ccccc3)cc2)c1OC	1	0	x	8	3.8*	4
CCOC(=O)c1cc2c(=O)n3ccccc3nc2n(C(C)C)c1=NC(=O)c1c(-c2c(F)cccc2Cl)noc1C	-1	-1	4	-2	0	0
Cc1ccc(O)c(NC(=S)NC(=O)/C=C/c2ccccc2)c1	1	-1	44	-1	0	0
N#C/C(=N\Nc1cccc2ccccc12)c1nnc2n1CCCCC2	1	0	54*	0	0	2
COc1nc(NC(C)=O)nc(C)c1Br	x	-1	-2	0	0	0
Cc1c(C(=O)NN2CCOCC2)cccc1[N+](=O)[O-]	0	-2	-4	2	0	0
OCCCCC#Cc1c(-c2ccsc2)sc2ccccc12	0	-1	49*	1	0	-2
COc1ccc(N2C(=O)C3C(c4ccc(OC)cc4O)NC(Cc4ccccc4)(C(=O)O)C3C2=O)cc1 (centres undefined)	7.6*	0	2	2	0	0
O=C(Nc1cc(Cl)ccc1-n1cncn1)c1ccc([N+](=O)[O-])s1	0	x	68*	x	x	x
CCOC(=O)c1ccc(NS(=O)(=O)c2ccc3c(c2)n(C)c(=O)n3C)cc1	-1	-1	1	-4	0	-3
Clc1nc(-c2cccnc2)nc2scc(-c3ccccc3)c12	0	0	68*	3	0	3
SMILES	DAX1 inh-1	ssDAF12 agonist	AHR activator	hgDAF12 agonist	DAX1 inh-2	hcDAF12 agonist
O=C1/C(=C\Nc2ccc(Cl)cc2)CCN1c1ncccn1	2	0	52*	3	1	1
CCCn1c(=O)c(C(=O)NCCc2ccccc2)c(O)c2ccccc21	0	-1	2	0	1	1
COCCNC(=O)c1n[nH]c2ccccc12	1	0	11	1	1	3
O=C(NN1C(=O)c2ccccc2NC1c1ccccn1)c1ccc([N+](=O)[O-])cc1 (centres undefined)	-2	1.0*	2	1	0	-2
COc1c(O)ccc(/C=C(\C#N)c2nc3ccccc3[nH]2)c1[N+](=O)[O-]	1	-1	50*	3	0	5
O=C(N/N=C/c1ccc([N+](=O)[O-])cc1)c1cc2ccccc2o1	2	-2	1	3	0	0
CC1CN(C(=O)Nc2ccc3c(c2)OCO3)CC(C)O1 (centres undefined)	3	-1	52*	5	1	-1
Clc1ccc(-c2csc(Nc3cccnc3)n2)cc1	2	-1	81*	3	0	1
C=CCCC(=O)Nc1nc(C)c(-c2csc(Nc3cc(Cl)ccc3OC)n2)s1	1	-1	72*	0	0	-1
COC(=O)c1nc2cc3c(cc2c(C)c1C(=O)OC)OCO3	0	-1	1	0	0	0
COc1nc(-c2ccccc2Cl)ccc1C#N	-1	-1	-4	3	-1	-2
Cc1ccc(-c2nnc(/C=C/c3ccccc3)o2)cc1	0	-1	8	11*	2	3
Cc1onc(-c2c(Cl)cccc2Cl)c1C(=O)NC(=S)N1CCOCC1	-2	-1	0	-1	0	-2
O=C1CS/C(=N\NC(=O)c2ccccc2)N1	x	-1	-1	0	0	-2
O=C(/C=C/c1cccc([N+](=O)[O-])c1)NCc1cccnc1	-1	-1	63*	-2	-1	-1
COc1ccc(-c2cc(C(=O)N3CCOCC3)no2)cc1OC	1	-1	6	6	1	-1
O=C(CN1CCN(S(=O)(=O)c2ccc(Br)cc2)CC1)c1ccc(O)c(O)c1	1	-1	6	1	0	5.9*
CC(=O)Nc1cccc(-c2csc(C(O)c3cccc(Cl)c3)n2)c1 (centres undefined)	x	-1	x	-1	-1	0
CCC(C)[C@H](NC(=O)NCc1cccc(OC)c1)C(=O)O (some centres undefined)	1	-1	-3	0	0	-1
COC(=O)N/N=C\c1ccc(OC/C=C/c2ccccc2)c(OC)c1	1	-1	51*	0	-1	-2
CCOc1ncccc1C(=O)NNC(=O)c1ccccc1-n1cccc1	1	-1	61*	1	0	1
CN(C(=O)COC(=O)CSc1ccc([N+](=O)[O-])cc1)C1CCS(=O)(=O)C1 (centres undefined)	0	1.5*	2	-1	-1	0
